Data on 27 compounds can be found in PubChem BioAssay AID504832 (National Center for Advancing Translational Sciences (NCATS), 2011).

Structures are written as SMILES. The campaign covered roughly 310,000 compounds. About 18,000 (5.8%) were called active. About 22% were inconclusive and are not listed. The full list was thinned out, with actives kept by preference. Unmarked numbers belong to inactive results. Calls follow the shape of the dose curve; as a rule, active = well fitted inhibition curve with a large enough effect; inconclusive = small, poorly fitted or top-dose-only effect, or another doubt; inactive = no such curve, though single readings can be large or run the other way.
% is scaled to controls: 0 for no effect and ±100 for the full control effect; potency is read from the fitted curve at half-maximal effect.

The test in a line: Primary qHTS for delayed death inhibitors of the malarial parasite plastid, 48 hour incubation. The conditions noted are these: P. falciparum luciferase growth in erythrocytes; series mostly up to 28.7 µM; activity change, negative = inhibition: at the top concentration. The procedure, abridged: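 Firefly luciferase activity from engineered P. falciparum reports growth; inhibitors lower the luminescent signal. Cultures contained 2% hematocrit erythrocytes at 0.1% final parasitemia.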
On the technique in general: qHTS replaces the single test concentration by a dilution series.
For `CC(=O)C1=C(C)NC2=C(C(=O)CC(C)(C)C2)C1C` (configuration not stated), the “activity change, negative = inhibition” value was -10.5%.

Turning to `CCN(CC)C(=O)c1sc2nc(-c3ccccc3)ccc2c1N`, the “activity change, negative = inhibition” value is 189%. Turning to `O=C(NCc1cccc(Cl)c1)C1CCN(c2nnc(N3CCCC3=O)s2)CC1`, the “activity change, negative = inhibition” value is 17.1%. Regarding `CCc1ccc(OC(C)C(=O)Nc2ccc(S(=O)(=O)Nc3cc(C)on3)cc2)cc1` (configuration not stated), the “activity change, negative = inhibition” value was 9.01%. On to `COc1ccc(-c2nn(-c3ccccc3)cc2/C=N/Nc2ccccn2)cc1OC`, for which the Potency is 4.65 µM (active).

On to `Cc1ccc(-c2cc(C(=O)NC3CCN(Cc4ccccc4)CC3)c3ccccc3n2)cc1`, for which the Potency is 13.1 µM (active). Still for that read-out and setting: for `COc1cc(C(=O)N2CCN(C/C=C/c3ccccc3)CC2)cc(OC)c1C` the value was 10.4 µM (active).

As to `COc1cccc(/C=C/C(=O)OCC(=O)N2CCN(c3ccccc3)CC2)c1`, the “activity change, negative = inhibition” value is -22.5%. Same read-out and setting: for `COC(=O)C1(CCSC)NC(c2ccc(OC)cc2OC)C2C(=O)N(c3cccc(C(C)=O)c3)C(=O)C21` (configuration not stated) the value was -19.3%; for `CC(NS(=O)(=O)c1ccc(OCC(=O)N2CCCC2)cc1)c1ccccc1` (configuration not stated), -8.96%.

Take `COc1ccc(NC(=O)Cn2nnc(C(=O)NCCc3ccc(OC)c(OC)c3)c2N)cc1`: the Potency result was “inactive”.

Turning to `Cc1cc(C)cc(C(=O)N(CCc2ccccc2)C2=CC3CCC(C2)N3C)c1` (configuration not stated), the Potency was 11.7 µM (active).

With `CC(=O)Nc1ccc(NS(=O)(=O)c2ccc3c(c2)NC(=O)CC(=O)N3)cc1`, the “activity change, negative = inhibition” value is 19.7%. On the same count and under the same terms, for `COc1ccc(C)cc1N(C)C(=O)c1coc(=O)c2ccccc12` the value was -11.7%; for `Cc1c(C(=O)NC(C)C2CC3CCC2C3)cccc1[N+](=O)[O-]` (configuration not stated), 15.2%. Same read-out and setting: for `O=C(CSc1n[nH]c(=O)n1-c1ccccc1)Nc1ccccc1C(F)(F)F` the value was -17.8%.

As to `Cc1nc(Cl)c2oc3ccccc3c2n1`, the “activity change, negative = inhibition” value was -21%. Still for that read-out and setting: for `CN1CCN(CCCCOc2cccc3ccccc23)CC1` the value was -23.8%; for `COc1ccccc1N1CCN(S(=O)(=O)c2ccc(Cl)cc2)CC1`, 1.21% [at 0.00184 µM]; for `COc1ccc(NC(=O)CCS(=O)(=O)c2cc3c(cc2Cl)NC(=O)CO3)cc1OC`, 21.5%. Turning to `CCCNC(=O)c1ccc(N2CCC3(CC2)CC(c2ccc(Cl)cc2)=NO3)c([N+](=O)[O-])c1`, the “activity change, negative = inhibition” value was -27.8%. Still for that read-out and setting: for `CCOC(=O)N1CCN(C(=O)C(C)NC(=O)c2ccco2)CC1` (configuration not stated) the value was 0.0593%. The same measure, in the same setting: for `CC(=O)Oc1ccc(-c2nc3c(C)cccc3c(=O)o2)cc1` the value was -7.88%. For the compound `CC(C)CN(C(=O)c1ccc2c(c1)OCO2)C1CCS(=O)(=O)C1` (configuration not stated), the “activity change, negative = inhibition” value is 15.5%. On the same count and under the same terms, for `CC(Sc1nncn1C)C(=O)Nc1cc(C(F)(F)F)ccc1N1CCOCC1` (configuration not stated) the value was -8.46%; for `CC(=O)c1c(C)[nH]c(C(=O)OCC(=O)Nc2c(C)n(C)n(-c3ccccc3)c2=O)c1C`, 2.3%. On the same count and under the same terms, for `O=C(O)[C@@H]1CCCN1c1ncnc2sc3c(c12)CCC3` the value was 6.15%.
